Assay results from the supplement of paper PMC11732987, “Enantioselective OTUD7B fragment discovery through chemoproteomics screening and high-throughput optimisation” (Communications Chemistry, 2025).

Legend:
Experiment in all cases: log2 ratio of Biotin-Ahx-Ub-VS probe labelling (fragment/DMSO); higher = less target engagement (more negative = stronger competition), active = hit call of the paper (q ≤ 0.05, log2 ratio ≤ -1)
Conditions in all cases: compound concentration: 200 uM; treatment time: 3 h
[1] = target: T1, USP19 (UniProt O94966)
T1 sequence (whole entry): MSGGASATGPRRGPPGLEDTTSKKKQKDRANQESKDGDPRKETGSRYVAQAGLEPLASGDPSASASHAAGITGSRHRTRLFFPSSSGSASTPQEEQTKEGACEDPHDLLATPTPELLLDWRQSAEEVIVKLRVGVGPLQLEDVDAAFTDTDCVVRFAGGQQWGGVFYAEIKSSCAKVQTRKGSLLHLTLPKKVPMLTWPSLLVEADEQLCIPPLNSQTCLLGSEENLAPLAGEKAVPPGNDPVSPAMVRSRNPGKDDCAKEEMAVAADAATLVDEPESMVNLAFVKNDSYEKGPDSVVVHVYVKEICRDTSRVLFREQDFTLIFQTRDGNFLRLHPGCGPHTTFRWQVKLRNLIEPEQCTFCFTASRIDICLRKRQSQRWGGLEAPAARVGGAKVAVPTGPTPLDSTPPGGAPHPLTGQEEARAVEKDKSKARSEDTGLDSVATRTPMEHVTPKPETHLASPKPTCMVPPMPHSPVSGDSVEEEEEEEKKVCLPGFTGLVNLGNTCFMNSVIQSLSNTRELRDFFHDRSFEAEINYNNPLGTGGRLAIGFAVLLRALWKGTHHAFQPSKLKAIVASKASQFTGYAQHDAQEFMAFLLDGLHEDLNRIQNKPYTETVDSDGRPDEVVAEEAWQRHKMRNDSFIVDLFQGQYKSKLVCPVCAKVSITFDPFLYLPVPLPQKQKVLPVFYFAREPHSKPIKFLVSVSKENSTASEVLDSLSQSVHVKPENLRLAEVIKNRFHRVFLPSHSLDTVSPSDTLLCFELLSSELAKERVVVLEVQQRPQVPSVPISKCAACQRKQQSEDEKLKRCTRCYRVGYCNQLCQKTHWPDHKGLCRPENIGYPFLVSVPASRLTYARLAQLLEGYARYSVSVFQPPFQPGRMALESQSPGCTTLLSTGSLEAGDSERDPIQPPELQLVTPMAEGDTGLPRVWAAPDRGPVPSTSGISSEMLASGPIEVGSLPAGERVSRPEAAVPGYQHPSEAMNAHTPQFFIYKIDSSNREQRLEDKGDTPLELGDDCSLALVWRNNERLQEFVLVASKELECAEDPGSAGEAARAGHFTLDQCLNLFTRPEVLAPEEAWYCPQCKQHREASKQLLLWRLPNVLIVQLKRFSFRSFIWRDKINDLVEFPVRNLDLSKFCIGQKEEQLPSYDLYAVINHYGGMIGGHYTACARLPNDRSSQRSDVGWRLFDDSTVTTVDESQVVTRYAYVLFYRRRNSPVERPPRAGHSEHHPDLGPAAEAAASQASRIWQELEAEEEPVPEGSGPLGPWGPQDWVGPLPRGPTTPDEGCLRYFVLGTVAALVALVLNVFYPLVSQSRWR
How it was run: (§1)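 Each value is an average log2 ratio of fragment to vehicle, tested by unpaired t-test. The underlying Spectronaut label-free quantities were global-median-normalised, and only proteins with ≥2 unique peptides were included. Triplicate HEK293T lysate samples (495 µg) were exposed to fragment at 200 µM or vehicle for 3 h, then to Biotin-Ahx-Ub-VS at 0.5 µM final for 1 h, before NeutrAvidin enrichment of labelled DUBs, LysC and trypsin digestion, and diaPASEF LC-MS/MS.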

[2] = target: USP24 (UniProt Q9UPU5)
Sequence of USP24 (Q9UPU5 whole entry): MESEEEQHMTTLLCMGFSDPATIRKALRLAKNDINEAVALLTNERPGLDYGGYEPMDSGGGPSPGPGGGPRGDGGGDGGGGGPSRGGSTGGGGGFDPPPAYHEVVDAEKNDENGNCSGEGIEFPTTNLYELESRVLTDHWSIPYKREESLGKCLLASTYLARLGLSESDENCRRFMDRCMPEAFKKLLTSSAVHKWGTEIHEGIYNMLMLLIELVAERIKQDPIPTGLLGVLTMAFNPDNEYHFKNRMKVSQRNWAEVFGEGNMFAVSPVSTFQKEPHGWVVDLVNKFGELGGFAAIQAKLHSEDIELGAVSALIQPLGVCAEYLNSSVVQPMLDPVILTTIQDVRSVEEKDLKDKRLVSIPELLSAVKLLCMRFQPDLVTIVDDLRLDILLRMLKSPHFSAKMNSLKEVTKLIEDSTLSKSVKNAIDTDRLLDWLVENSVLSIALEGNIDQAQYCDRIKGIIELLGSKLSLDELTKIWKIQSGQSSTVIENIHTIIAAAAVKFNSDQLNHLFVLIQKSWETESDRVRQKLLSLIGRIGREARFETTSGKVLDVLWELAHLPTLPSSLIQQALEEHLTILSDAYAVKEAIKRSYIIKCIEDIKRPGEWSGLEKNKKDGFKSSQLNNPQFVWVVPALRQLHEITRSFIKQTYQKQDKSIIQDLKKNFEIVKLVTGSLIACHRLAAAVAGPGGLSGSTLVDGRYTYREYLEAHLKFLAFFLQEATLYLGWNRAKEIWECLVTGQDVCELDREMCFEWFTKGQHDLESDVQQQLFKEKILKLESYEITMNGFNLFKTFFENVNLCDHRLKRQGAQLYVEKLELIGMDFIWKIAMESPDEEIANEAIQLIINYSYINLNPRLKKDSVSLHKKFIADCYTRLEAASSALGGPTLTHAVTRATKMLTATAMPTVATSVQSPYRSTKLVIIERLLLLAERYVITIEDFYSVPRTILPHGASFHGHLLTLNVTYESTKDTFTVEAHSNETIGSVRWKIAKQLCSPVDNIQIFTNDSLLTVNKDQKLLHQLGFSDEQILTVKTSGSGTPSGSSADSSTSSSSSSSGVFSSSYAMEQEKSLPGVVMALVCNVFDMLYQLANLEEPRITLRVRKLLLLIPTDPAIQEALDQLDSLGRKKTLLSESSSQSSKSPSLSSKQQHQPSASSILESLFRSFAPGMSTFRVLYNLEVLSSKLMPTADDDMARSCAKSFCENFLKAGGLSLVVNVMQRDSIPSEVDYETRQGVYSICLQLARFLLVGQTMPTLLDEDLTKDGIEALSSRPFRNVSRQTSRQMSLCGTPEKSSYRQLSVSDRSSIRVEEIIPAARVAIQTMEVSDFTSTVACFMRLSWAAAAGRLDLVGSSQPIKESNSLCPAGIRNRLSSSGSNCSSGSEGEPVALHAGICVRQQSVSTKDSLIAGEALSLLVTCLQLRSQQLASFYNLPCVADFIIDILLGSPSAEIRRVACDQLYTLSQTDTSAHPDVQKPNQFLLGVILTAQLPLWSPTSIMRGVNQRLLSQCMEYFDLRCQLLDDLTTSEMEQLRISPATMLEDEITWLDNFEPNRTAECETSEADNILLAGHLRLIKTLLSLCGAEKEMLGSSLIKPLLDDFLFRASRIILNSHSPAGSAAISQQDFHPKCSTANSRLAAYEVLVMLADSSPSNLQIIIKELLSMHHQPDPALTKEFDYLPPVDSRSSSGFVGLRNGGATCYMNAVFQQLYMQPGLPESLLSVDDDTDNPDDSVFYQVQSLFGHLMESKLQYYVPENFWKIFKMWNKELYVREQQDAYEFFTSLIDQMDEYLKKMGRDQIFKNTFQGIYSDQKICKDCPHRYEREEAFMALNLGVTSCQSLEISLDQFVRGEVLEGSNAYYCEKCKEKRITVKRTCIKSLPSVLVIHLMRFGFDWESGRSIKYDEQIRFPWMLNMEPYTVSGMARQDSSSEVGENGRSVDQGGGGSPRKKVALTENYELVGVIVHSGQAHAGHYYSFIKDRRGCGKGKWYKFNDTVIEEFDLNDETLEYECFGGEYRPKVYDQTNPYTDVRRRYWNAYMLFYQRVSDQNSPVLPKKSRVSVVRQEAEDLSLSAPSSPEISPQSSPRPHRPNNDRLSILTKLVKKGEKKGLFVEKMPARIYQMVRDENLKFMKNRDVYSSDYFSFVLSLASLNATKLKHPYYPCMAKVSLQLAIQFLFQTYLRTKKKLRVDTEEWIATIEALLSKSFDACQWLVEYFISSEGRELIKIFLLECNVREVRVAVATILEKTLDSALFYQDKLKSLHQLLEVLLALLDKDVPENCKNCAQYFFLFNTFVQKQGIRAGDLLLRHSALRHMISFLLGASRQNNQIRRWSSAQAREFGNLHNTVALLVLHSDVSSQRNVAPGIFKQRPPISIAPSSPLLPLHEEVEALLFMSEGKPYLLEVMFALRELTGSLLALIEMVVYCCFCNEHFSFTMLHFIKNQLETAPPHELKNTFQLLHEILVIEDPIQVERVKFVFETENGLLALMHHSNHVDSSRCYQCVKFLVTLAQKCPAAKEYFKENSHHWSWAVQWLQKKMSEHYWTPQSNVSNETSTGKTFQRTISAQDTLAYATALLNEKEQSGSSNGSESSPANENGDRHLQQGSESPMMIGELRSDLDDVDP
How it was run: as §1

[3] = target: T2, USP25 (UniProt Q9UHP3)
T2 sequence (whole entry): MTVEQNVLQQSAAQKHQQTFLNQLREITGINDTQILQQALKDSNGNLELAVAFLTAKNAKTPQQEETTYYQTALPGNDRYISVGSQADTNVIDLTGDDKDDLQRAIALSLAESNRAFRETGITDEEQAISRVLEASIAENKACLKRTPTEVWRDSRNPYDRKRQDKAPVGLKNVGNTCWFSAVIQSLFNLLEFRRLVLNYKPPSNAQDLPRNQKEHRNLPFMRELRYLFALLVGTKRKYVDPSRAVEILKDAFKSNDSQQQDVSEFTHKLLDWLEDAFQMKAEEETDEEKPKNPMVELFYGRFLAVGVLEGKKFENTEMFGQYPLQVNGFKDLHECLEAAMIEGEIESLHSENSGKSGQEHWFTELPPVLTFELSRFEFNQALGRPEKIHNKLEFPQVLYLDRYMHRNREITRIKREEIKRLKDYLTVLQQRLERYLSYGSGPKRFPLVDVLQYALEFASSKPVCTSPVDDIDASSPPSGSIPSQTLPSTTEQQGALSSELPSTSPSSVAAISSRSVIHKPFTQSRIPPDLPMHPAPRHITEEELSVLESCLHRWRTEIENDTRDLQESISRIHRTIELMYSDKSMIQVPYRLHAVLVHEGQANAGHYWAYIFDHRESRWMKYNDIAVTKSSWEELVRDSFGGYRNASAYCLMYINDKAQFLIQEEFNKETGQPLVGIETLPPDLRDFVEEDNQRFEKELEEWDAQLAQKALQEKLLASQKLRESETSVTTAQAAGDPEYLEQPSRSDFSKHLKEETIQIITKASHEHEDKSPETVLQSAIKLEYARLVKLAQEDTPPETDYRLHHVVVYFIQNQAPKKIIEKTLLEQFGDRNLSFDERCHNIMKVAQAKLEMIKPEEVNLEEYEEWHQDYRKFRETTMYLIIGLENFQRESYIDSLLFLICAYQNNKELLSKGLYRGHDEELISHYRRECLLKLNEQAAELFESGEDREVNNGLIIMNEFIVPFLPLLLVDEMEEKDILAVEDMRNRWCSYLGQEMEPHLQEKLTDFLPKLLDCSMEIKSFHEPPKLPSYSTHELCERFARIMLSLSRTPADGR
How it was run: as §1

[4] = target: T3, USP28 (UniProt Q96RU2)
T3 sequence (whole entry): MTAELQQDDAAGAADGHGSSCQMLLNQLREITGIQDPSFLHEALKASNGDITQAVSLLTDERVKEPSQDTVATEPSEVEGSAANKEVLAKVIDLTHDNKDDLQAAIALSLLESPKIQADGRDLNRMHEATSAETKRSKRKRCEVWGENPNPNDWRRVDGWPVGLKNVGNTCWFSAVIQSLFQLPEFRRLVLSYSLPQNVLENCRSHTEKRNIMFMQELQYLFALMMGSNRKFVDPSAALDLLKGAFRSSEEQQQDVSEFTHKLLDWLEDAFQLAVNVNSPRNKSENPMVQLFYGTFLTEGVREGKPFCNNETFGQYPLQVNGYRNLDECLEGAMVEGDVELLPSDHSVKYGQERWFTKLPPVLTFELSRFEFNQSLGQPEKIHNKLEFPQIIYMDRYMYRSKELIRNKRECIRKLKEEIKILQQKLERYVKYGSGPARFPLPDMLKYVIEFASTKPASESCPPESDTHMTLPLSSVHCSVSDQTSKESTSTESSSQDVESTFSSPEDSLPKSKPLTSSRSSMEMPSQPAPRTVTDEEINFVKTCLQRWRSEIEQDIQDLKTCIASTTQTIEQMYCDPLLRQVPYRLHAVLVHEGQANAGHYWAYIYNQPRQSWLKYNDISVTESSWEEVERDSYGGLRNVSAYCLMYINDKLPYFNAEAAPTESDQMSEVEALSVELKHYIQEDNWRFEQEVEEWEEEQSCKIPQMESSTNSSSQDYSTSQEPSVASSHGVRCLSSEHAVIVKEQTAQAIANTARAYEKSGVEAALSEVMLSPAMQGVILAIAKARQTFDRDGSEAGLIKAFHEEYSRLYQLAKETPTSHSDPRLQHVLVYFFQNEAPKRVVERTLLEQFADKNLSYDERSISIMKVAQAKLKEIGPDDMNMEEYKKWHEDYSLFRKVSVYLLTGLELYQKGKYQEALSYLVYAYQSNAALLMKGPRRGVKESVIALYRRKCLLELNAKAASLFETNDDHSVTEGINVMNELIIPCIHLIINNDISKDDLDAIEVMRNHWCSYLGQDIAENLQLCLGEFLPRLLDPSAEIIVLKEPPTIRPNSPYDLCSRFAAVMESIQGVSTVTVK
How it was run: as §1

Measured: log2 ratio of Biotin-Ahx-Ub-VS probe labelling

O=C(CCl)NC(Cn1ccccc1=O)c1ccccc1 (centres undefined)
inactive: [1] -0.14 | [2] -0.0705 | [3] -0.417 | [4] -0.211
